Assay results: PubChem BioAssay AID1159580 (chemical genetic matrix, 2015)
Among all 5,500 compounds or so, about 2,000 (36%) were called active. Not shown: some 18% with an inconclusive outcome. Rule as the data show it: active = normalized growth mostly below about 0.91 (no sharp cut-off); inconclusive = no clear call, values can overlap the other calls; inactive = mostly above about 0.92. The list shows a part of the results.

Experiment: chemical genetic growth profiling, strain panel (AID 1159580);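 also: tested at 20 µM; growth read once vehicle control cultures reached saturation at 30 °C; 1 = growth at the plate median or of vehicle wells; lower values mean less growth of the strain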
Conditions: S. cerevisiae deletion strains, growth OD

Measured: normalized growth

COc1ccc2c(c1)c(CC(=O)O)c(C)n2C(=O)c1ccccc1
inactive: locus YAL040C, strain CLN3, hits give low values 1.03 | locus YDR150W, strain NUM1, hits give low values 0.99 | locus YDR363W, strain ESC2, hits give low values 1.04 | locus YER002W, strain NOP16, hits give low values 1 | locus YGR078C, strain PAC10, hits give low values 1.03 | locus YGR229C, strain SMI1, hits give low values 1.02 | locus YNL153C, strain GIM3, hits give low values 0.986 | locus YNL175C, strain NOP13, hits give low values 1.02 | locus YNL197C, strain WHI3, hits give low values 1.01 | locus YNL224C, strain SQS1, hits give low values 1.02 | locus YOR083W, strain WHI5 (second series), hits give low values 1.03 | locus YPL055C, strain LGE1, hits give low values 1 | locus YPL241C, strain CIN2, hits give low values 0.998
